# Only some compounds are listed: those with a hit (about 9% of all), similar ones and a draw of the others.
# ALDH1A1 inh – qHTS Assay for Inhibitors of Aldehyde Dehydrogenase 1 (ALDH1A1) | Aldehyde dehydrogenase 1A1 (Homo sapiens), P00352 | Purified ALDH1A1, NADH fluorescence, propionaldehyde substrate | Potency, µM (doses to about 75.3 µM), for inactives: top-dose activity, negative = inhibition, most hits filed as inhibitors | 7.3% of 220,000 active | AID 1030, 2008;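 note: potency is the fitted concentration of half-maximal effect; plate controls were no enzyme wells and a reference inhibitor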
# Target sequence (P00352 whole entry, looked up): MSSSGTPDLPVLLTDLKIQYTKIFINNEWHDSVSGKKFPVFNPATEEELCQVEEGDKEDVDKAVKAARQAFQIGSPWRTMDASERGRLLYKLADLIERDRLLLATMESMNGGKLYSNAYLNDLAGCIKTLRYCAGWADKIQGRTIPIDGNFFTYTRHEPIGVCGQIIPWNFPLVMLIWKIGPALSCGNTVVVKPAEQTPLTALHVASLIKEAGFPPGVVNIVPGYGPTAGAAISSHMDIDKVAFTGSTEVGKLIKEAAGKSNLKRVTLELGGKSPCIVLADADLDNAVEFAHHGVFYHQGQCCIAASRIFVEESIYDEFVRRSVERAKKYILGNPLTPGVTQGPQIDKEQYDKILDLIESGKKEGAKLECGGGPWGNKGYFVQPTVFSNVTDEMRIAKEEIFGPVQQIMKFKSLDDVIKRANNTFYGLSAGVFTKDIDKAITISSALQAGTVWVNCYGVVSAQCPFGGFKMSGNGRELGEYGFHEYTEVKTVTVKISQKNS
# HPGD inh – qHTS Assay for Inhibitors of HPGD (15-Hydroxyprostaglandin Dehydrogenase) | 15-hydroxyprostaglandin dehydrogenase [NAD(+)] (Homo sapiens), P15428 | purified HPGD, NADH fluorescence kinetic, PGE2 substrate | Potency, µM, inactives show at the top dose activity change, negative = inhibition, actives largely listed as inhibitors | 4.3% of 150,000 active | AID 894, 2007; note: potency is the fitted concentration of half-maximal effect
#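 NADH formation kinetics: reaction with 30 uM PGE2 and 1 mM NAD+ (final), 20 nM enzyme, Tris-HCl pH 8 with Tween 20, after 15 min compound preincubation at room temperature. Fluorescence change, last versus first of five reads.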
# IMPase inh – qHTS Assay for Identifying the Cell-Membrane Permeable IMPase Inhibitors; AID 901, 2007; Inositol monophosphatase 1 (Rattus norvegicus), P97697; inhibition (IP1 accumulation), % at 46.1 µM; 120,000 tested, under 10 active; CHO-M1 cells, IP1 accumulation, HTRF TR-FRET ratio; active = well fitted curve in the direction sought with a large enough effect in the signal ratio, not every such curve was filed as active; inconclusive = small, poorly fitted or top-dose-only effect, or a change in a side signal; inactive = no such curve, though single readings can be large or run the other way; the % refers to the signal ratio;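 note: cells stimulated with carbachol in lithium chloride buffer; plate controls were DMSO basal wells for no effect and reference inhibitor wells for full effect; higher means more IMPase inhibition seen as more IP1 and lower FRET ratio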
#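 Seeded CHO-M1 cells were dosed with compound at up to 46 uM, stimulated with carbachol for 30 min, then lysed in IP-One detection reagents. Higher IP1 lowers the TR-FRET signal.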
# An asterisk follows results filed as active; ? = inconclusive; nt = not tested or not shown; ! = a repeat was not active; [ ] = another dose, or the depositor's remark. Unless noted, calls come from the whole dose curve; as a rule, active = well fitted inhibition curve with a large enough effect (not every such curve was filed as active); inconclusive = small, poorly fitted or top-dose-only effect, or another doubt; inactive = no such curve, though single readings can be large or run the other way. Unless noted, % is set by controls: 0 for no effect and ±100 for the full control effect.
SMILES,ALDH1A1 inh,HPGD inh,IMPase inh
O=C(Cn1ccc([N+](=O)[O-])n1)NCc1nc2ccccc2[nH]1,-1.1%,nt,nt
COc1ccc(/C(O)=C/c2nc3ccc(C(=O)NCCc4cccc(C)c4)cc3[nH]c2=O)cc1OC,?,-8.4%,0.5
Clc1ccc2nc(SCc3nnc(-c4ccccc4)o3)[nH]c2c1,11.2µM*,17.8µM*,-5.6
COc1ccc(NC(=O)C2CCC(CNS(=O)(=O)c3ccc(Br)s3)CC2)c(OC)c1 (stereo not given),nt,nt,11.9
CN(CC(=O)NC1CC(C)(C)NC(C)(C)C1)S(=O)(=O)c1cc(Cl)ccc1Cl,13.9%,nt,nt
Cc1ccccc1-n1nnnc1SCc1csc(-c2ccccc2)n1,7.94µM*,-14.6%,17.0
CCC(=O)c1ccc(N2CCN(C(=O)COc3ccccc3F)CC2)c(F)c1,-15.3%,nt,nt
COc1ccc(/C=N/NS(=O)(=O)c2ccc(C)cc2)cc1OC(=O)c1ccc(C)cc1,?,-22.8%,2.8
Cc1nc(-c2ccccn2)sc1C(=O)Nc1ccc(Cl)c(Cl)c1,?,?,2.9
S=C1NC2=C(CCCC2=C2SCCS2)C(c2ccccc2)N1 (stereo not given),0.355µM*,nt,nt
CCCCc1nc2c(c3c1C[C@H](C)OC3)CN(S(=O)(=O)c1ccc(C#N)cc1)CC2,13.8%[13.5 µM],-3.9%,nt
COC(=O)CNC(=O)Cc1c(F)cccc1Cl,9.5%,0.5%,13.4
C=CCn1c(-c2cccc(S(=O)(=O)N(CC)CC)c2)n[nH]c1=S,2.24µM*,nt,nt
O=C(O)CNC(=S)N(Cc1cccs1)C1CCCCC1,-6.7%,-9.1%,4.2
Cc1ccc(S(=O)(=O)Nc2cccc(N(C)S(C)(=O)=O)c2)cc1[N+](=O)[O-],15.8µM*,nt,nt
O=C(COc1ccc(/C=N/NC(=O)c2ccccc2O)cc1)Nc1ccc([N+](=O)[O-])cc1,7.9%,-2.7%,nt
COc1cccc(CN2CCNC(=O)C2CC(=O)N(Cc2cnn(C)c2)C(C)C)c1 (stereo not given),-1.5%,nt,nt
COCCN(C(=O)C(C)C)c1nnc(-c2cccc(C)c2)s1,?,?,10.6
CCC(=O)Nc1ccc(N2CCCCC2)cc1,-7.7%,-12.5%,4.4
COc1ccc(NCc2ccc([N+](=O)[O-])s2)cc1,-15.1%,-6.7%,nt
COc1cccc(-n2nnc3c(=O)n(Cc4cccc(C)c4)cnc32)c1,?,?,2.9
CCOc1ccc(OCC)c(NC(=O)Nc2ccc3c(c2)N(C)C(=O)CS3)c1,-4.3%,-0.5%,-6.6
COC(=O)CSC1=C(C#N)C(c2cccc(OC)c2)CC(=O)N1 (stereo not given),6.7%,-14.1%,3.7
C=C(C)Cn1c(SCC(=O)c2ccccc2)nc2sc3c(c2c1=O)CCCC3,nt,nt,-7.2
CCOc1ccc(C(=S)N2CCOCC2)cc1,-2.0%,-12.5%,7.5
SMILES,ALDH1A1 inh,HPGD inh,IMPase inh
CCOc1cc(N2CCOCC2)c(OCC)cc1NC(=O)[C@H](C)N1C(=O)C2CC=CCC2C1=O (stereo not given in full),-5.6%,nt,nt
Cc1ccsc1C(=O)NNC(=O)C1CCCCC1C(=O)O (stereo not given),22.4µM*,-2.3%,4.2[0.0738 µM]
O=c1c(OC2OC(CO)C(O)C(O)C2O)c(-c2ccc(O)c(O)c2)oc2cc(O)cc(O)c12 (stereo not given),-13.5%,-15.6%,nt
Cc1cc(C)c(S(=O)(=O)NCCc2cc3cc(C)c(C)cc3[nH]c2=O)c(C)c1,nt,nt,3.9
O=C(NCCc1ccc(Cl)cc1)C1CCN(S(=O)(=O)N2CCC3(CC2)OCCO3)CC1,-3.7%,-3.3%,6.0
CCc1cccc(NCc2ccccc2-c2nnc(-c3ccccc3Cl)o2)c1,nt,nt,3.4
O=C(CSc1nnc(-c2ccccc2)c(-c2ccccc2)n1)Nc1ccc(Br)cn1,-8.4%,-12.3%,nt
O=C(CSCc1ccc(Cl)cc1)NCCSCc1ccco1,11.2µM*,nt,nt
O=[N+]([O-])c1cccc(Cl)c1CSc1ccccn1,20µM*,nt,nt
CCCCCCCCOC(=O)CCc1c(C)[nH]c(=S)[nH]c1=O,2µM*,-9.0%,4.7
O=C(O)c1cc(=O)[nH]c2c(Cl)cccc12,-7.0%,nt,nt
O=C(CN(Cc1ccccc1)S(=O)(=O)c1ccccc1)N/N=C/c1ccc2c(c1)OCO2,?,11.2µM*,5.4
NC(=O)c1nnsc1Sc1c(C(N)=O)nnn1-c1cccc(N)c1,2.9%,nt,nt
O=C1CC(N2CCN(c3ccccn3)CC2)C(=O)N1c1ccc(Cl)cc1 (stereo not given),25.1µM*,nt,nt
Cc1c(NS(=O)(=O)c2ccc(N3CCCCC3)c([N+](=O)[O-])c2)c(=O)n(-c2ccccc2)n1C,-3.1%,-4.1%,nt
CC(CCc1ccccc1)NC(=O)CN1CCN(c2ccc(O)cc2)CC1 (stereo not given),8.91µM*,nt,nt
CC#CCN1c2ccccc2[C@]23C[C@@H](C(=O)OC)N(S(=O)(=O)c4ccc5c(c4)OCCN5C)C2=NC(C(=O)OC)=C(C(=O)OC)[C@H]13,-6.2%[13.5 µM],-0.7%,nt
COCCNC(=O)/C(C#N)=C/c1cccc(NC(=O)c2ccccc2Cl)c1,15.8µM*,?,10.3
O=C(/C=C/c1c(F)cccc1Cl)NCc1ccco1,?,10µM*,nt
Cc1ccccc1NCc1ccc(O)c2ncccc12,3.98µM*,-2.0%,13.3
O=[N+]([O-])c1ccc(O)c(/C=N/n2cnc3ccccc32)c1,?,14.1µM*,9.4
O=C(c1cccc(-c2nnc(-c3ccccc3)o2)c1)N1CCCCCC1,?,8.91µM*,3.0
C=CCSC1=Nc2sccc2C2=NC(=O)CN12,14.1µM*,-9.2%,-4.2
O=C(CSc1nnc(NC(=O)c2ccco2)s1)Nc1ccc2c(c1)OCCO2,-3.0%,nt,nt
Cc1noc(C)c1C(=O)N1CCC[C@@]2(CCN(Cc3nccs3)C2)C1,0.8%,-2.9%,nt
SMILES,ALDH1A1 inh,HPGD inh,IMPase inh
COc1ccc(NS(=O)(=O)c2ccc3nc(COc4ccc5ccccc5c4)[nH]c3c2)cc1,-4.7%,nt,9.4
COc1cc(C2Nc3ccc4ncccc4c3C3=C2C(=O)CCC3)cc(OC)c1O (stereo not given),-2.9%,-8.5%,2.7
CC(C)Cn1c(N)c(C(=O)COC(=O)c2ccc([N+](=O)[O-])o2)c(=O)n(C)c1=O,17.8µM*,nt,nt
CCn1nnc(NC(=O)c2cccnc2Cl)n1,19.0%,-2.0%,-9.2
CC1Cc2ccccc2N1C(=O)CNCCCN(C)C (stereo not given),-11.8%,2.6%,1.8
Cc1cc(=O)[nH]c(SCc2nnc(-c3ccccc3)o2)n1,-3.4%,-22.3%,-2.7
O=C1OCCC1Sc1nnc(-c2ccccc2Cl)n1Cc1ccccc1 (stereo not given),0.3%,-2.2%,nt
C[C@]1(C(=O)NCC2CC2)C=C[C@@H](Cc2ccccc2)N1C(=O)c1ccccc1,-1.6%,-12.3%,nt
COc1ccccc1NC(=O)/C(=N/OCc1ccc(C#N)cc1)C(C)=O,-3.2%,nt,nt
COc1cc(O)cc(OC)c1OC,-0.1%,-6.1%,nt
O=C(COc1ccc([N+](=O)[O-])cc1)NCCC1=CCCCC1,10µM*,-11.5%,nt
N#CCCN1CCN(C(=S)c2ccc(-c3cc(Cl)ccc3Cl)o2)CC1,?,-13.8%,5.9
COC(C(=O)Nc1ccc(Br)cc1F)c1ccccc1 (stereo not given),10µM*,nt,nt
Cc1ccc(S(=O)(=O)NCCc2ccncc2)cc1,?,2.0%,8.2
CC/C=C\C/C=C\C/C=C\CCCCCCCCCCCC(=O)O,22.4µM*!,-17.9%,nt
O=C(O)c1cc2ncc(-c3[nH]ncc3[N+](=O)[O-])cn2n1,-5.2%,nt,nt
Cc1cccc2sc(NC(=O)C3CCN(S(=O)(=O)c4cc([N+](=O)[O-])ccc4Cl)CC3)nc12,7.08µM*,-20.2%,22.0
Cn1cnnc1SCC(=O)Nc1cc(S(=O)(=O)N2CCCCCC2)ccc1Cl,-1.9%,-3.7%,nt
CC1CCCCN1CC(=O)Nc1ccc(N2CCCCCC2)cc1 (stereo not given),20µM*,nt,nt
COc1cccc(CC(NC(C)=O)C(=O)NC2CCN(c3nnnn3-c3ccccc3)CC2)c1 (stereo not given),14.1µM*,-5.8%,-16.9
COC(=O)CCC(=O)Nc1cccc(Cl)c1,9.7%,-6.5%,4.7

# Compound activity as filed in PubChem BioAssay.
